Rows were chosen to be rich in hits. Some 18% of all compounds tested hit in one or more screens of this group.
DT40 TDP1 CPT: qHTS for Inhibitors of human tyrosyl-DNA phosphodiesterase 1 (TDP1): qHTS in cells in presence of CPT; Potency, µM (doses to about 46.2 µM), for inactives: at the top dose activity change, negative = growth inhibition, most hits filed as inhibitors; chicken DT40 Tdp1-/-;hTDP1 cells + 20 nM CPT, ATP luminescence, 48 h; 420,000 tested, 12% active; note: nearly all actives have a fitted effect of over 55% in size
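Cell growth measured by CellTiter-Glo luminescence after a minimum 48 h, 37 C compound exposure with 20 nM CPT in Tdp1-knockout DT40 cells stably expressing hTDP1, seeded 400/well; qHTS titration format.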
VDR inhibitor: Inhibitors of the vitamin D receptor (VDR): qHTS; Vitamin D3 receptor (Homo sapiens), P11473; VDR-SRC2-3 peptide fluorescence polarization, 2 h; Potency, µM, for inactives: max response, negative = inhibition, actives largely listed as inhibitors; 400,000 tested, 0.93% active
Target sequence (P11473 whole entry, looked up): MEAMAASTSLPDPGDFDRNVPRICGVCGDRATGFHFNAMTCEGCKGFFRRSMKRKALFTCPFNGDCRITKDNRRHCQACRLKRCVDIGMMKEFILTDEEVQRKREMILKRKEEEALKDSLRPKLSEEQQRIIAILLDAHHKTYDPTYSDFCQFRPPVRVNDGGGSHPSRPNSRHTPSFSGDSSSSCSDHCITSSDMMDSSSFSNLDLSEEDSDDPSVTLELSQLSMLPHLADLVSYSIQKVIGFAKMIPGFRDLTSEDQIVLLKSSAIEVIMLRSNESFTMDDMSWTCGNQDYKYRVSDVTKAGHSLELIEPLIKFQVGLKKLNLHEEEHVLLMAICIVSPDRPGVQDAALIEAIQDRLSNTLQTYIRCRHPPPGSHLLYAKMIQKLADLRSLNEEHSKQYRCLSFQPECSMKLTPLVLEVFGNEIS
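Compounds are added to VDR with labelled SRC2-3 coactivator peptide and held 2 h at room temperature. Inhibition of the VDR–peptide interaction is then read as a change in fluorescence polarization.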
GCN5L2 inh: qHTS Assay for Inhibitors of GCN5L2 | Histone acetyltransferase KAT2A (Homo sapiens), Q92830 | GCN5L2 HAT assay, ThioGlo1 CoA-SH fluorescence | Potency, µM (highest dose often 58.9 µM), for the others: at the highest dose activity change, negative = inhibition, hits mostly inhibitors | 390,000 tested, 0.21% active
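Preincubate 20nM GCN5L2 with compound 15 min, RT → add 50uM ThioGlo1 + 75uM H3(1-25) + 70uM acetyl-CoA → read fluorescence 0 and 20 min. Primary qHTS; fluorescent artifacts likely.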
PLK1 PBD inh: qHTS for Inhibitors of PLK1-PDB (polo-like kinase 1 - polo-box domain): Primary Screen. Serine/threonine-protein kinase PLK1 (Homo sapiens), P53350. Plk1 PBD binding of FITC phosphopeptide, fluorescence polarization. Potency, µM, for the others: max response, negative = inhibition, most hits filed as inhibitors. 360,000 tested, 2.8% active. AID 720504, 2013; note: series mostly up to about 57 µM; nearly all actives have a fitted effect of over 65% in size
TDP1 block: qHTS Assay for Inhibitors of Tyrosyl-DNA Phosphodiesterase (TDP1); recombinant TDP1, AlphaScreen DNA substrate cleavage; 350,000 tested, 0.28% active; Potency, µM (highest dose often 130 µM), for inactives: top-dose activity change, negative = inhibition, usual class: inhibitors; note: nearly all actives have a fitted effect of over 40% in size
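AlphaScreen read-out: signal falls as enzyme removes the 3' tyrosine-FITC from a 5'-biotinylated DNA oligo (15 nM, 5 min, RT). Enzyme was E. coli-made recombinant Tdp1 at 1 nM, exposed to compound for 15 min beforehand; beads 10 ug/ml, 10 min.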
DT40 TDP1 no CPT: qHTS for Inhibitors of human tyrosyl-DNA phosphodiesterase 1 (TDP1): qHTS in cells in absence of CPT; Potency, µM (series often up to 46.2 µM), for inactives: at the highest dose activity change, negative = growth inhibition, hits mostly inhibitors; 420,000 tested, 15% active; DT40 Tdp1-/- hTDP1 cells, no CPT, ATP luminescence, 48 h; note: nearly all actives have a fitted effect of over 55% in size
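Readout: luminescence from CellTiter-Glo after 30 min in the dark at RT. Cells: DT40 Tdp1-/- with stable hTDP1, 400/well. Exposure: compounds alone, ≥48 hr, 37 °C.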
Active calls of the source: *; ? = inconclusive; . = not tested or not shown; ! = not confirmed by another sample; [ ] = another dose, or the depositor's remark. Calls come from the whole dose curve; as a rule, active = well fitted curve in the direction sought with a large enough effect; inconclusive = small, poorly fitted or top-dose-only effect, or another doubt; inactive = no such curve, though single readings can be large; an effect the other way counts as inactive or inconclusive. % is set by controls: 0 for no effect and ±100 for the full control effect; potency is the fitted concentration of half-maximal effect.

SMILES	DT40 TDP1 CPT	VDR inhibitor	GCN5L2 inh	PLK1 PBD inh	TDP1 block	DT40 TDP1 no CPT
COc1cccc(/C=C/C(=O)Nc2ccc3nc(N4CCN(C)CC4)cc(C)c3c2)c1OC	6.51µM*	19.2%	-3.5%	.	11.8%	5.17µM*
CN1CCN(Cc2nc3c(c(=O)n(C)c(=O)n3C)n2CCCc2ccccc2)CC1	-8.1%	-0.7%	29.4%	-4.6%	-1.0%	-13.7%
Cc1cc(C)cc(-n2c(SCC(=O)NC3CCCCC3)nc3c([nH]c4ccccc43)c2=O)c1	16.4µM*	2.0%	8.4%	.	4.4%	?
CCOc1ccc(OCC)c(NC(=O)C2CCN(S(=O)(=O)c3c(C)[nH]c(=O)[nH]c3=O)CC2)c1	18.4µM*	-24.1%	-3.4%	16.8µM*	2.5%	?
COc1ccc(CNc2cc(-c3cccc(NS(C)(=O)=O)c3)ncn2)c(OC)c1	?	-4.7%	-13.0%	.	.	-23.4%
O=C(O)c1cc([N+](=O)[O-])ccc1-c1ccc([N+](=O)[O-])cc1C(=O)O	2.3%	.	.	-18.8%	.	3.4%
COc1ccc(CCNc2nc(N3CCCCC3)nc(N3CCCCC3)n2)cc1OC	?	6.2%	-10.1%	-0.5%	9.8%	23.1µM*
Cc1c(C(=O)N2CCCCCC2(C)C(=O)NCC(C)C)oc2ccccc12 (centres undefined)	?	.	.	-14.0%	.	18.4µM*
Cc1nn(-c2ccc(F)cc2)c(Cl)c1/C=N/NC(=O)c1ccc(O)cc1	0.6%	-0.2%	-6.5%	-8.7%	5.0%	-28.2%
O=c1c2c([nH]c3ccccc13)CCCC2	?	13.0%	0.9%	0.3%	7.1%	8.2µM*
CC(=O)Nc1ccc(SCC(=O)c2cc(C)n(-c3ccccc3)c2C)cc1	-10.6%	-3.5%	-0.5%	-23.2%	6.9%	-13.9%
CN(CCO)c1nc(-c2cccs2)nc2ccccc12	17.8µM*	?	.	.	?	?
O=C(c1ccccc1)N(Cc1nc2ccccc2c(=O)[nH]1)C1CCCCC1	?	11.0%	-8.1%	3.5%	8.4%	?
Cc1ccncc1CNC(=O)c1ccccc1	39.2%	17.4%	.	-4.2%	.	-4.5%
CCN(CC)S(=O)(=O)N1CCC(C(=O)NC2CCCc3ccccc32)CC1 (centres undefined)	?	6.1%	-1.9%	0.3%	4.9%	?
CCCOC(c1ccccc1)(c1ccc(C(F)(F)F)cc1)C(Oc1nc(C)cc(C)n1)C(=O)O (centres undefined)	18.4µM*	-3.6%	-16.5%	-17.7%	2.6%	20.6µM*
COc1ccc(N(C(=O)CCl)C(C(=O)NCCc2ccccc2)c2cccs2)cc1Cl (centres undefined)	2.59µM*	?	-2.3%	-17.4%	0.0%	1.46µM*
Clc1ccc(C2=NNC(=NCC3CCCO3)SC2)cc1 (centres undefined)	5.8%	?	-3.6%	?	2.7%	-26.5%
COc1ccccc1NC(=O)NCCN1CCCCC1	-1.0%	2.1%	1.1%	1.2%	-9.6%	6.4%
O=C(c1ccco1)N1CCN(c2ncnc3scc(-c4ccccc4)c23)CC1	16.4µM*	1.3%	-7.3%	-24.2%	8.6%	16.4µM*
C=CCN(C(C(=O)OC)C(C)C)S(=O)(=O)C=C (centres undefined)	.	-2.6%	.	.	0.3%	.
COc1cc2[nH]c(C(=O)N3CCc4ccccc4C3)cc2c(OC)c1OC	?	5.7%	-3.2%	-6.9%	2.7%	14.6µM*
CCOC(=O)c1ccc(NC(=O)c2cn(-c3ccccc3)nc2-c2ccc(Br)cc2)cc1	?	4.1%	-12.7%	.	-2.2%[12.3 µM]	?
C=CCNc1nc(NCCNC(C)=O)c2sc(-c3ccccc3)cc2n1	?	.	.	-3.5%	.	?
CN(C)c1ccc(/C=N/NC(=O)COc2ccccc2)cc1	-17.3%	4.2%	-8.2%	-16.2%	5.9%	-16.5%
SMILES	DT40 TDP1 CPT	VDR inhibitor	GCN5L2 inh	PLK1 PBD inh	TDP1 block	DT40 TDP1 no CPT
Cc1ccc(S(=O)(=O)N2CCC(C(=O)OCCOc3ccccc3)CC2)cc1C	-8.6%	-16.8%	-28.8%	-6.5%	.	0.184µM*
CC(OC(=O)[C@@H](NC(=O)OCc1ccccc1)C(C)C)C(=O)Nc1ccc(N2CCOCC2)cc1 (some centres undefined)	20.6µM*	20.5%	.	-5.0%	.	?
Cc1nn(C)c(C)c1S(=O)(=O)N1CCC(C(=O)NC2CCCc3ccccc32)CC1 (centres undefined)	-2.1%	-15.2%	-1.0%	26.7µM*	1.0%	-29.5%
CN(C)CCN(Cc1cccs1)c1ccccn1	?	2.3%	-7.1%	-9.0%	4.8%	23.7µM*!
Cc1cc(Cl)ccc1OCC(=O)N(Cc1ccco1)Cc1ccccc1F	?	-7.4%	-8.3%	.	0.0%	16.4µM*
Cc1ccc(Nc2cc(C)c(C#N)c3nc4ccccc4n23)c(C)c1	14.6µM*	-7.1%	-3.1%	.	5.3%	13µM*
COc1cccc(CNC(=O)CSc2nc(=O)n(Cc3ccncc3)c3c2CCC3)c1	-4.9%	4.3%	-2.1%	-4.1%	.	-1.2%
COc1ccc(NC(=O)c2ccc(C(=O)c3ccccc3)o2)cc1	?	-2.8%	-0.5%	0.9%	6.6%	2.06µM*
O=C1NC[C@H](Cc2ccccc2)N(C[C@@H]2CCCN2C[C@H](Cc2ccc(O)cc2)N2C[C@H](Cc3ccccc3)N(CC3CCCCCC3)C(=O)C2=O)C1=O	?	.	.	-12.4%	.	?
COC(=O)N/N=C\c1c(C)nn(-c2ccccc2)c1Cl	10.3%	-0.1%	13.7%	-4.5%	2.6%	-10.9%
O=C(CCCCN1CCCCC1)c1ccccc1	-8.3%	-13.1%	.	-20.5%	.	-14.5%
Nc1ccc(NC(=O)c2ccco2)c(Cl)c1	-1.7%	-0.2%	0.7%	-1.9%	-2.4%	-5.8%
CC12CC3CC(C)(C1)CC(C(=O)N1CCN(C(=O)c4ccco4)CC1)(C3)C2	?	22.3%	-7.6%	-6.2%	4.7%	?
Cc1ccccc1-c1cccc(CN2CCc3nnc(C(NS(C)(=O)=O)C(C)C)n3CC2)c1 (centres undefined)	-9.0%[9.04 µM]	.	.	.	.	?
